Experimental data from PubChem BioAssay AID1851 (National Center for Advancing Translational Sciences (NCATS), 2009).
Out of some 16,000 compounds screened, about 5,100 (32%) were called active. About 25% were inconclusive and are not listed. Calls come from the whole dose curve; as a rule, active = well fitted curve in the direction sought with a large enough effect; inconclusive = small, poorly fitted or top-dose-only effect, or effect the other way; inactive = no such curve, though single readings can be large or run the other way. The list shows a part of the results.

biological target: Cytochrome P450 3A4 (Homo sapiens) (UniProt P08684); assay: Cytochrome panel assay with activity outcomes; conditions: recombinant CYP, pro-luciferin dealkylation, luminescence, p450-cyp3a4; series mostly up to 57.1 µM; activity, negative = inhibition: at the top concentration
% is set by controls: 0 for no effect and ±100 for the full control effect.

Chain of Cytochrome P450 3A4 (Homo sapiens) (P08684 whole entry, looked up): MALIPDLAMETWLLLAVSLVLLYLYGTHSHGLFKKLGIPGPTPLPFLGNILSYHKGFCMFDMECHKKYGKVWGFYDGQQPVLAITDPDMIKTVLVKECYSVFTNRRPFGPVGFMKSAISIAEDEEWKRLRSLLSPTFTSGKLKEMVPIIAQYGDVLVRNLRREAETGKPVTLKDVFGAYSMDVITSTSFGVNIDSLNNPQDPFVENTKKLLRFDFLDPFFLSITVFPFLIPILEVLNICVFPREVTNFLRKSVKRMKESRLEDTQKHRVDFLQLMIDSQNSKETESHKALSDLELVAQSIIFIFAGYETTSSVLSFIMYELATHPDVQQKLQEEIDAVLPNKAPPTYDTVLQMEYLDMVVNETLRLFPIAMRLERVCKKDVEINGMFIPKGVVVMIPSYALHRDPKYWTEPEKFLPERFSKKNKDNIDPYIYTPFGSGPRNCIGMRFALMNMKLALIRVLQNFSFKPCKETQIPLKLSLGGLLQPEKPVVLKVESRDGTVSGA

activity, negative = inhibition, inactive:
O=C(OCc1ccc(Cl)cc1Cl)c1cccnc1Cl -0.666%
Nc1nc(-c2ccccc2)c(-c2ccccc2)c(-c2nc(N)nc(-c3ccccc3)c2-c2ccccc2)n1 4.04% [at 11.4 µM]
Cc1ccc(S(=O)(=O)c2cc(N3CCOCC3)nc(-c3ccccc3)n2)cc1 -13.7% [at 2.29 µM]
CN(C)CCOC(=O)C1(c2ccccc2)CCOCC1 3.36%
COCCN(C(=O)c1ccco1)c1nnc(-c2ccc(OC)cc2)s1 -28.3% [at 2.29 µM]
COC(=O)c1cc(=O)n(C2CC2)c(=NC2CC2)s1 -12.9%
CN(C)c1ncc2nc(-c3cc(F)cc(F)c3)c(=O)n(C[C@H]3CCCO3)c2n1 -8.08%
Cc1ccc(C(=O)N/N=C/c2sc(=O)n(Cc3cccc(C(=O)O)c3)c2Cl)cc1 -1.74%
COCC(=O)N1CCC2(CCN(Cc3ccccc3OC)CC2)CC1 -3.57%
Cc1cccc(CCNc2nc3ccccc3n3nnnc23)c1 -16.1%
CN(C)CCCO[C@H]1[C@H]([C@H](O)CO)O[C@H]2OC(C)(C)O[C@@H]21 -7.33%
Cc1ncc(COP(=O)(O)O)c(C)c1O -9.44% [at 11.4 µM]
CCOCC(=O)Nc1cc(C(=O)Nc2ccccc2)ccc1Cl -4.26% [at 2.29 µM]
FC(F)(F)c1nnc(-c2ccccc2)nc1Sc1ccccc1 -29.6%
COc1ccc(-n2c(=O)c(-c3ccc(Cl)cc3)nc3cnc(N4CCOCC4)nc32)cc1 -5.16%
CCS(=O)(=O)N1CCC(C(=O)NCCN2CCN(Cc3ccccc3)CC2)CC1 -22.5%
O=C(O)CCNc1ccccc1C(=O)O -9.69% [at 11.4 µM]
Cn1c(=O)c2c(nc(Cc3ccccc3)n2CC(=O)O)n(C)c1=O -2.47% [at 11.4 µM]
CC1(C)S[C@@H]2[C@H](NC(=O)[C@@H](NC(=O)N3CCNC3=O)c3ccccc3)C(=O)N2[C@H]1C(=O)O 0.608% [at 25.6 µM]
CC1=NNC(=S)NCCCN2CCN(CCCNC(=S)NN=C(C)C=NNC(=S)NCCCN3CCN(CCCNC(=S)NN=C1)CC3)CC2 -1.88% [at 11.4 µM]
CNc1nc(-c2ccccc2C(F)(F)F)nc2ccccc12 -26.2%
CCCS(=O)(=O)N1CCCC(C(=O)NCC2CCCO2)C1 (centres undefined) 1.91%
CCn1c(C)c(C)c2cc(C(=O)Nc3cccc(Cl)c3)ccc21 10.3% [at 2.29 µM]
CCNc1ncc2ncc(=O)n(C3CC3)c2n1 -18.8%
C[C@@H](c1ccccc1)N1C(=O)[C@H]2[C@@H]3[C@H](O)C=CC(=O)[C@H]3CC[C@H]2C1=O -17.4% [at 11.4 µM]
Cc1cnc(CNc2ccnc(-c3ccccc3C(F)(F)F)n2)cn1 -6.93%
CCCCNC(=O)C(=O)NC(C)CCc1ccccc1 (centres undefined) 1.86%
CC(OC(=O)Cn1c(C(F)(F)F)nc2ccccc21)C(N)=O (centres undefined) -0.0989%
Cc1cc(C)n(-c2ccc(F)cc2)c(=O)c1C(=O)O -11%
COC(=O)N1CCC[C@@]2(CCN(C(=O)Nc3cccc(C#N)c3)C2)C1 -20.2%
CC(=O)OCC(=O)[C@@]1(O)CC[C@@H]2[C@H]3CCC4=CC(=O)CC[C@]4(C)[C@]3(F)[C@@H](O)C[C@@]21C -19.6% [at 25.6 µM]
O=C(Nc1ccc2oc(=O)c(C(=O)O)cc2c1)Oc1ccccc1 -5.24% [at 11.4 µM]
CC(C)Cc1nnc(NC(=O)c2ccc([N+](=O)[O-])cc2)s1 17.9%
C[C@@H]1CC[C@@H]2C(=O)N3[C@@H](CC[C@@H](C)[C@@H]3c3ccc(-c4ccco4)cc3)C(=O)N2[C@H]1c1ccc(-c2ccco2)cc1 -15.7% [at 11.4 µM]
CNC(=S)Nc1ccc(Nc2ccccc2)cc1 -26%
O=C(Nc1ccc(N=Nc2ccccc2)cc1)c1ccc(Cl)cc1Cl -0.112%
NC(=O)CCCC1=NS(=O)(=O)c2ccccc2N1 -25.6%
CN(C)CCNc1oc(COc2ccc(Cl)cc2Cl)nc1C#N -24.5%
COc1ccc(CC(=O)NCc2ccccn2)cc1OC -4.2% [at 2.29 µM]
Cc1ccc2nc(SCC(=O)NCc3cccs3)c(C#N)cc2c1 -9.74% [at 2.29 µM]
Cn1c(=O)c2c(nc(NCCNc3nc4c(c(=O)n(C)c(=O)n4C)n3C)n2C)n(C)c1=O 8.34% [at 11.4 µM]
CN(C)Cc1ccc(O)c(CN(C)C)n1 -18.2% [at 11.4 µM]
Cn1c(=O)c2[nH]c([C@@H]3CC(=O)C[C@H](c4nc5c([nH]4)c(=O)n(C)c(=O)n5C)N3)nc2n(C)c1=O 2.95% [at 11.4 µM]
CCS(=O)(=O)N1CCC(C(=O)NCc2ccccc2OC)CC1 4.92% [at 11.4 µM]
CCC(C)[C@H](NC(=O)Nc1ccc(Oc2ccccc2)cc1)C(=O)O (some centres undefined) -4.13%
CN1CCN(c2ncc3nc(-c4cccc(C#N)c4)c(=O)n(C)c3n2)CC1 7.43%
CCCCOc1cc(C(=O)NCCN(CC)CC)c2ccccc2n1 -21.5% [at 25.6 µM]
Cc1cc2c(c(=O)o1)[C@@H](O)[C@H]1O[C@@H]1C2=O -17.6% [at 11.4 µM]
COc1ccc(-c2nc3cnc(N4CCOCC4)nc3n(C[C@H]3CCCO3)c2=O)cc1 -3.59%
COc1cc(C)ccc1OCCCOc1ccccc1Br 3.33% [at 2.29 µM]
CCOC(=O)N/N=C1/C[C@@H](O)[C@@H](O)[C@@H]2[C@@H]3C(=O)N(Cc4ccccc4)C(=O)[C@H]3CC[C@@H]12 -18.3% [at 11.4 µM]

AC50, inactive:
Cc1cc(OCC(F)(F)C(F)(F)C(F)(F)C(F)(F)C(F)(F)C(F)F)nc(N)n1
CNc1nc(Cl)nc(NC(C)(C)C)n1

AC50, active:
CCOC(=O)c1cc2c(=O)n3ccccc3nc2n(CCCOC)c1=NC(=O)C(C)(C)C 15.8 µM
C[C@@H](C(=O)NCc1cccc2ccccc12)[C@H]1C[C@]1(C)[C@H](NC(=O)OCc1ccccc1)c1ccccc1 0.398 µM
COc1ccccc1S(=O)(=O)Nc1ccc(-c2nnc3n2CCCCC3)cc1 14.1 µM
CN(Cc1ccco1)c1ncnc2ccc(-c3cccnc3)cc12 3.98 µM
Cc1cccc(NC(=O)CSc2nc(COc3ccccc3)nc3ccccc23)c1C 3.98 µM
O=C(c1ccncc1)N1CCC[C@@]2(CCN(c3ccccn3)C2)C1 7.94 µM
Cc1ccc(C(=O)CN(C(=O)c2ccc(Cl)cc2)N2C(=O)c3ccccc3C2=O)cc1 10 µM
CCO[C@H](c1cc(OC)cc([N+](=O)[O-])c1OC)[C@H](C)/C=C\CC(=O)OC 3.98 µM
FC(F)(F)c1ccccc1-c1nc(Nc2ccncc2)c2ccccc2n1 0.631 µM
O=S(=O)(c1ccc(F)cc1)N1CC2CCCN2c2ccc(C(F)(F)F)cc21 (centres undefined) 6.31 µM
O=C1c2ccccc2C(Cc2ccncc2)(Cc2ccncc2)c2ccccc21 0.501 µM
Cc1ccc2c(c1)nnn2C1CCN(CC(=O)N2c3ccccc3CC2C)CC1 (centres undefined) 10 µM
O=C(Nc1ccc2c(c1)OCCO2)c1cc2sccc2n1Cc1ccc(F)cc1 5.01 µM
CNc1nc(NCCOC23CC4CC(CC(C4)C2)C3)nc(OCC(F)(F)F)n1 25.1 µM
COc1ccc2[nH]cc(CCNc3ncnc4ccc(-c5ccc(C(=O)N(C)C)cc5)cc34)c2c1 2.51 µM
Cc1ccc(C)c(CN2C(=O)C3CCCN3c3ccc(S(=O)(=O)N4CCOCC4)cc32)c1 (centres undefined) 11.2 µM
COc1ccc(C(=O)N2CCC[C@@]3(CCN(Cc4ccc(C#N)cc4)C3)C2)cc1 10 µM
CN(Cc1ccco1)c1cc(-c2cccc(NS(C)(=O)=O)c2)ncn1 15.8 µM
FC(F)(F)c1cc(CN2CCCC3(CCNCC3)C2)cc(C(F)(F)F)c1 7.94 µM
CCOC(=O)c1nnn(-c2nonc2N)c1-c1ccccc1 15.8 µM
Cc1nn(Cc2ccc(Cl)cc2Cl)c(C)c1NC(=O)c1sc2ccccc2c1Cl 7.08 µM
O=C(OC(C(=O)NC1CCCC1)c1ccncc1)C1=Cc2ccccc2OC1 (centres undefined) 3.98 µM
c1ccc(C(c2ccccc2)N2CCCC3(CCNCC3)C2)cc1 1.26 µM
CN(CC(=O)N1CCN(c2ccccc2)CC1)S(=O)(=O)c1cnc[nH]1 11.2 µM
c1cn(-c2ncnc3ccc(-c4ccoc4)cc23)cn1 0.631 µM
CN(CCOc1ccc(C[C@H](Nc2ccccc2C(=O)c2ccccc2)C(=O)O)cc1)c1ccccn1 10 µM
CN(C)c1ncc2nc(-c3cccs3)c(=O)n(C[C@H]3CCCO3)c2n1 25.1 µM
CCNc1ncc2nc(-c3ccccc3)c(=O)n(Cc3cccs3)c2n1 15.8 µM
CC1(C)CC(=O)C2=C(C1)Nc1cc3c(cc1C2c1ccc(F)cc1)OCO3 (centres undefined) 1 µM
Cc1cc(Cl)ccc1OCC(=O)NCc1ccncc1 1.41 µM
Nc1ccc(N(S(=O)(=O)c2ccccc2)S(=O)(=O)c2ccccc2)c(Cl)c1 0.0316 µM
Cc1ccc(NC(=O)C(=O)NCc2ccc(/C=C(/C#N)C(=O)NCc3cccnc3)o2)cc1 1.41 µM
Clc1ccccc1-c1nc(N/N=C/c2cccnc2)c2ccccc2n1 1.41 µM
CC(/C=N/n1c(-c2cccnc2)n[nH]c1=S)=C\c1ccccc1 2 µM
CCCN(CCC)C(=S)NC(=O)c1ccc(Cl)cc1Cl 14.1 µM
O=c1c(-c2ccc(Cl)cc2)nc2cnc(N3CCNCC3)nc2n1Cc1cccs1 5.01 µM
O=C(CSc1nnc(COc2ccccc2)n1-c1ccccc1)c1ccccc1 14.1 µM
C[C@@H](C(=O)Nc1ccc2ccccc2c1)[C@H]1C[C@]1(C)[C@H](NS(=O)(=O)c1ccc(-c2ccccc2)cc1)c1ccccc1 10 µM
COc1ccc(Oc2c(C=O)c3ccccc3n2C)cc1 17.8 µM
CCOC(=O)C(=CNc1cccc(C)c1C)C(=O)OCC 15.8 µM
COc1ccccc1CNc1ncncc1-c1ccccc1Cl 0.2 µM
